Laboratory results from the supplement of paper PMC11732987, “Enantioselective OTUD7B fragment discovery through chemoproteomics screening and high-throughput optimisation” (Communications Chemistry, 2025).

Experiments:
Test in all cases: log2 ratio of Biotin-Ahx-Ub-VS probe labelling (fragment/DMSO); higher = less target engagement (more negative = stronger competition), active = hit call of the paper (q ≤ 0.05, log2 ratio ≤ -1)
Settings in all cases: compound concentration: 200 uM; treatment time: 3 h
[1] = molecular target: T1, USP19 (UniProt O94966)
T1 sequence (whole entry): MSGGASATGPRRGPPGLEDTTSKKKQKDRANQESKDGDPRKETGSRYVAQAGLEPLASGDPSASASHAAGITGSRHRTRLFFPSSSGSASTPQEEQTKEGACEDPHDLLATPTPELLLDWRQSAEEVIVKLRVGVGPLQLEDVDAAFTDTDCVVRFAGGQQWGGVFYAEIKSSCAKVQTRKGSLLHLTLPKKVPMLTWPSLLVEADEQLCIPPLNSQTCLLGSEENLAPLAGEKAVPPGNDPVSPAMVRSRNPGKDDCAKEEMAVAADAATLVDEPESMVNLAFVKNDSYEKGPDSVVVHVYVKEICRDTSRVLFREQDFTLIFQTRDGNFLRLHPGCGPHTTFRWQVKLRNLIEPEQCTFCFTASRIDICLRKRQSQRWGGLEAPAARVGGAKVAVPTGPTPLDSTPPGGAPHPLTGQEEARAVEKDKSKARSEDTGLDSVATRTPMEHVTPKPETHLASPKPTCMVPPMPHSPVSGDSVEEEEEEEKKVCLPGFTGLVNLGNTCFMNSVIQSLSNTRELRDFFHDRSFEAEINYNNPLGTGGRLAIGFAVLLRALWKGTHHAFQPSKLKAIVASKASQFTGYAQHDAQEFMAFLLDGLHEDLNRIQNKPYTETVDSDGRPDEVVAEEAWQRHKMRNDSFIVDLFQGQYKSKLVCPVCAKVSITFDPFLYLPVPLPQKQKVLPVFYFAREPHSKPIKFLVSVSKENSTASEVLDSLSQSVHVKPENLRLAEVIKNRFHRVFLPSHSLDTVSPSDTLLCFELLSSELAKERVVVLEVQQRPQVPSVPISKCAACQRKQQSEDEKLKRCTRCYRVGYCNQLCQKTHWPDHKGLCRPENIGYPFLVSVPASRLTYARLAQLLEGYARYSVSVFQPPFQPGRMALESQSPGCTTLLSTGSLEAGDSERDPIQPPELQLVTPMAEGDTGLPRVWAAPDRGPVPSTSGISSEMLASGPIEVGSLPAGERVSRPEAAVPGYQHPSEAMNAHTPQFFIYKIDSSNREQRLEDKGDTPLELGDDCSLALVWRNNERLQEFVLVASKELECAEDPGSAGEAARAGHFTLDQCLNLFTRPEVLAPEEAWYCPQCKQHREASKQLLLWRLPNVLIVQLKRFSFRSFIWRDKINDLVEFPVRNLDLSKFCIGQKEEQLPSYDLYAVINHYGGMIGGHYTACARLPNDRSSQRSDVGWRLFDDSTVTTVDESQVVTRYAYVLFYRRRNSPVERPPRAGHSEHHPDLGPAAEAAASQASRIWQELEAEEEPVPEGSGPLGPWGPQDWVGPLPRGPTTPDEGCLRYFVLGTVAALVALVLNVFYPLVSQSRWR
Method in brief: (§1)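 Average log2 ratios of fragment over vehicle were obtained by unpaired t-test from global-median-normalised Spectronaut label-free quantities. Proteins with ≥2 unique peptides were included. HEK293T lysate (495 µg per sample) was treated in triplicate with fragment at 200 µM or vehicle for 3 h, then with Biotin-Ahx-Ub-VS at 0.5 µM final for 1 h, and labelled DUBs were NeutrAvidin-enriched and run by diaPASEF LC-MS/MS.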

[2] = molecular target: T2, USP22 (UniProt Q9UPT9)
T2 sequence (whole entry): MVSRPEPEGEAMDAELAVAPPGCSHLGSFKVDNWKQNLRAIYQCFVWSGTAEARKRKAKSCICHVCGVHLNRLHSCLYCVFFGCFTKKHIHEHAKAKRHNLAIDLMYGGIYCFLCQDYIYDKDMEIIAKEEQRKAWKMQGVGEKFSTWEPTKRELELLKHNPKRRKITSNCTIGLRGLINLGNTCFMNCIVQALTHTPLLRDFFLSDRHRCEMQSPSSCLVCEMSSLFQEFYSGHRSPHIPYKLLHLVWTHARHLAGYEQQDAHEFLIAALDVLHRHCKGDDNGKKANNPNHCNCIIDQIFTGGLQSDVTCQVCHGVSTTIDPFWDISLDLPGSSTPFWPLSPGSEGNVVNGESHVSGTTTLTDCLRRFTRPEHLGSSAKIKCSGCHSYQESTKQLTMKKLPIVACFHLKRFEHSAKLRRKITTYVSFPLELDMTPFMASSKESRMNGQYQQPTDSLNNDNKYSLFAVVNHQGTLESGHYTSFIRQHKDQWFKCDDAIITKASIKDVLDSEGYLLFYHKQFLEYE
Method in brief: as §1

[3] = molecular target: USP24 (UniProt Q9UPU5)
Chain of USP24 (Q9UPU5 whole entry): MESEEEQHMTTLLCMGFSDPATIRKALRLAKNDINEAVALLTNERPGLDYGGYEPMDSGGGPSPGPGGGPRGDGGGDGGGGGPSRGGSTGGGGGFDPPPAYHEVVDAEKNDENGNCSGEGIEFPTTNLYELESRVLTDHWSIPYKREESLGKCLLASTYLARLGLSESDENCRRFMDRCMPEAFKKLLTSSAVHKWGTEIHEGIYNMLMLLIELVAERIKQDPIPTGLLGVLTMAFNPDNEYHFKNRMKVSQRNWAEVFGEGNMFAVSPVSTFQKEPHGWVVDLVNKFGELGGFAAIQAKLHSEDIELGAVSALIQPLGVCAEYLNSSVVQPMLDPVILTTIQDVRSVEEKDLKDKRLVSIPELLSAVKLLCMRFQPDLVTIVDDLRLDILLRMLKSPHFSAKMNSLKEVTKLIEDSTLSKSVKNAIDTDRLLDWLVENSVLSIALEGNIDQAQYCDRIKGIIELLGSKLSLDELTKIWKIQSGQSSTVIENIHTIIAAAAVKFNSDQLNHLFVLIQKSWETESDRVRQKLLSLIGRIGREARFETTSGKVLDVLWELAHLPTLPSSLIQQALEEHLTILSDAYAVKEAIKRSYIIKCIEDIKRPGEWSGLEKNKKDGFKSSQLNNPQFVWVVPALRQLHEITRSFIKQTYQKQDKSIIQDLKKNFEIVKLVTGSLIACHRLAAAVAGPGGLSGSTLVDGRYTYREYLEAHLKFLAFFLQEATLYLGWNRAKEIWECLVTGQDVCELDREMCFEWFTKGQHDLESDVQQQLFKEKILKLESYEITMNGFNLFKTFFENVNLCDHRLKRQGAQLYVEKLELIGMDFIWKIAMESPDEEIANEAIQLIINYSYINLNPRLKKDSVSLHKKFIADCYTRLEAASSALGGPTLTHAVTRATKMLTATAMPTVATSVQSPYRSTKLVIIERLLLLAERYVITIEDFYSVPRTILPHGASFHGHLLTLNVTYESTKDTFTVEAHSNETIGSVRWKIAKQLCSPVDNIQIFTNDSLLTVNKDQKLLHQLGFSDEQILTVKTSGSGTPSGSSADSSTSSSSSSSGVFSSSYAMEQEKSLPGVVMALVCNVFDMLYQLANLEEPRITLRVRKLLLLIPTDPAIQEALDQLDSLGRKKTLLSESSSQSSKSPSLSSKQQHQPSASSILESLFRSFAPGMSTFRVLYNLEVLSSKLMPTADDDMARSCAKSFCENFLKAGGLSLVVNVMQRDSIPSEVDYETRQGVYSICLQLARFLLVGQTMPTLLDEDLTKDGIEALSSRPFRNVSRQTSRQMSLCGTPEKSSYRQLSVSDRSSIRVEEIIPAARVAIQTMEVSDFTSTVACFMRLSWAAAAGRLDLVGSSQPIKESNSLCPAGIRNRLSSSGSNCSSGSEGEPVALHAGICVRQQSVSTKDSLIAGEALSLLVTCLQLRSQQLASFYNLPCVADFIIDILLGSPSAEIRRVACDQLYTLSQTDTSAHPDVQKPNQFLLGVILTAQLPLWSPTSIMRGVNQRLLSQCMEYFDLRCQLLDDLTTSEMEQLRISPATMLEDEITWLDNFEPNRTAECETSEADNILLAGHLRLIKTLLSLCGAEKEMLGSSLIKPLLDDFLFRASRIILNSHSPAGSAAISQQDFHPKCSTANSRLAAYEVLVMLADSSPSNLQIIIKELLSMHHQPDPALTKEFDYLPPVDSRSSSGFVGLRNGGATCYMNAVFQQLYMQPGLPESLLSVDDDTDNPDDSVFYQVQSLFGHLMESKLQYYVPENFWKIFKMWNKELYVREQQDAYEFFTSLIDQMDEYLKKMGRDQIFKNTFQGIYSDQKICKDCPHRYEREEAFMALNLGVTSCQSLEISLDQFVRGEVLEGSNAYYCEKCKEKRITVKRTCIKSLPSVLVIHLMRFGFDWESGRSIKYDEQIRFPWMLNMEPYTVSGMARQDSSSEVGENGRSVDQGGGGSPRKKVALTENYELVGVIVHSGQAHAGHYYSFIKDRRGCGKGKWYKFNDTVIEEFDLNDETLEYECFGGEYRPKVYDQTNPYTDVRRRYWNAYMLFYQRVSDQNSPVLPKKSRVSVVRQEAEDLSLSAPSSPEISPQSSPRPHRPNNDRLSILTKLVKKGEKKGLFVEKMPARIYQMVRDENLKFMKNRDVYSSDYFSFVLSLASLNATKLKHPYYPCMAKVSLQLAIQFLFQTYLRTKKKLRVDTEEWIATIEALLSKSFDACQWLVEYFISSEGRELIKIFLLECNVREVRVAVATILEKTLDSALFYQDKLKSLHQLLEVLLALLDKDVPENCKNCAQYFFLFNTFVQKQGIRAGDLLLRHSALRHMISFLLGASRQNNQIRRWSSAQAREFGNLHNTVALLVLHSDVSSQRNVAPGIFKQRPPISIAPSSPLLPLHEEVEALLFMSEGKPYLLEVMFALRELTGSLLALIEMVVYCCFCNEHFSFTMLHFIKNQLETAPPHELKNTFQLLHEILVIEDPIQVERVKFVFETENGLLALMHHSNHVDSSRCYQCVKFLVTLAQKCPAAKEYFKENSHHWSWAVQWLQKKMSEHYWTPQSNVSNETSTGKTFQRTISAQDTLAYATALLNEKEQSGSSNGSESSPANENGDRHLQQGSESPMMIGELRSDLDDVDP
Method in brief: as §1

[4] = molecular target: T3, USP25 (UniProt Q9UHP3)
T3 sequence (whole entry): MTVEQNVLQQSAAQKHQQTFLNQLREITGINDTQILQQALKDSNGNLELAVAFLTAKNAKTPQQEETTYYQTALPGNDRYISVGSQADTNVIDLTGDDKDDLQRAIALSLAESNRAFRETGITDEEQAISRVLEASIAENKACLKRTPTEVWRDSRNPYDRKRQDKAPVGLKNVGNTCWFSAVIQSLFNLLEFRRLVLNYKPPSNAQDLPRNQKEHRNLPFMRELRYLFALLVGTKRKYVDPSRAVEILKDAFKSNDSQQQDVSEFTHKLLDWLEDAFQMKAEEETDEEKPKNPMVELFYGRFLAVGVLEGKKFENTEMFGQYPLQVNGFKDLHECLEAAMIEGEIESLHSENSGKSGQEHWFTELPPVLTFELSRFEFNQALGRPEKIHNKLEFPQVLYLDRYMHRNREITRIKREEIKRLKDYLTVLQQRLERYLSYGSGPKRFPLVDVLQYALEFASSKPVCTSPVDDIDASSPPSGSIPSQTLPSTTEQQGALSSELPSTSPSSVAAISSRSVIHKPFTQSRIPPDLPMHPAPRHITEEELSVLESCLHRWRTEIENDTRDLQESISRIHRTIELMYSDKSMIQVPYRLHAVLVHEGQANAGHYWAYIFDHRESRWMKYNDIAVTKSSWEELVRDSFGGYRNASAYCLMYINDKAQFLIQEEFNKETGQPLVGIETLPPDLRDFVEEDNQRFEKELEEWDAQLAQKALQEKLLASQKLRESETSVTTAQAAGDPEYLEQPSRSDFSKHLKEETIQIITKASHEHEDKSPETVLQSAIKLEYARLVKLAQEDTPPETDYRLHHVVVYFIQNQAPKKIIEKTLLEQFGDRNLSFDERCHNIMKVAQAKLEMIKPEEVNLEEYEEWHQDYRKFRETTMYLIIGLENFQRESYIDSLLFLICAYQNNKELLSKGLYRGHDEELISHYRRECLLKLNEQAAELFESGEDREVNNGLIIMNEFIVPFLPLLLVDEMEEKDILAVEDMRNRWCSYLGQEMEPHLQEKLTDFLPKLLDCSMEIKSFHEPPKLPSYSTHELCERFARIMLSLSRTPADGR
Method in brief: as §1

[5] = molecular target: T4, USP28 (UniProt Q96RU2)
T4 sequence (whole entry): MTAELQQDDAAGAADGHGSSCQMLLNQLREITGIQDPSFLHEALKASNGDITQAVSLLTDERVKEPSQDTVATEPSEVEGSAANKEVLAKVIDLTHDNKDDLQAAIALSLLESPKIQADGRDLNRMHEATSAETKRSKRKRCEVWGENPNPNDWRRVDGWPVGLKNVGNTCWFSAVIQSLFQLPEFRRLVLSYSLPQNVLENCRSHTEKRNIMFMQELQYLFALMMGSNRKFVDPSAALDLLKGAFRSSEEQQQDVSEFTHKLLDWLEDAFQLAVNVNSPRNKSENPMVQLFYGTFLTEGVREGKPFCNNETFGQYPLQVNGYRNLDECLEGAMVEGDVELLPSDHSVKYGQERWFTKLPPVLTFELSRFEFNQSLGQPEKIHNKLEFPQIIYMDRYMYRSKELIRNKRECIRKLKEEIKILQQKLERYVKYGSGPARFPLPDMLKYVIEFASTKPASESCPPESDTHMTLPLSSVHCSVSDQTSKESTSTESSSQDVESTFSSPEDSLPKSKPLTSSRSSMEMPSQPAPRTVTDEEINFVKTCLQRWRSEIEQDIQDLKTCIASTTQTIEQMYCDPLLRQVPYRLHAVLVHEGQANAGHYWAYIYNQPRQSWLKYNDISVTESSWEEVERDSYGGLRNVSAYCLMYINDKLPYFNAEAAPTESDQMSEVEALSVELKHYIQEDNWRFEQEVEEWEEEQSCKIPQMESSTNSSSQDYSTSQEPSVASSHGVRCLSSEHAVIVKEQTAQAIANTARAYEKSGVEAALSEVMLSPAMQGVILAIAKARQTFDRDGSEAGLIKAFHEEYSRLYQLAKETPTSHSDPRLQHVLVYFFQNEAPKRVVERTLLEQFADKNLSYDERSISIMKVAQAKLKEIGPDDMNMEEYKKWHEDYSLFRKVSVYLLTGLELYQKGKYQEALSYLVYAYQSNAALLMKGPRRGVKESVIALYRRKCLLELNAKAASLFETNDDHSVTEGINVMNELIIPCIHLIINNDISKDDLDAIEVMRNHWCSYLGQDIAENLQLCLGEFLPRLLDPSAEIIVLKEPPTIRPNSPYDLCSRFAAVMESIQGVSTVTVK
Method in brief: as §1

Measured: log2 ratio of Biotin-Ahx-Ub-VS probe labelling

Cc1nc(CN2CCN(C(=O)CCl)CC2)cs1
inactive: [1] -0.347 | [2] -0.169 | [3] -0.513 | [4] -0.212 | [5] -0.543
